From PubChem BioAssay (NCI) come the findings set out here.

Molecules are shown by their SMILES. About 83,000 compounds went through this panel and 20% of them were active in at least one assay; those are over-represented in the sample as a whole.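 Growth was measured after 48 h exposure to one concentration of compound in 96-well plates. Values under 10 count as active.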 Values without a mark were called inactive. Activity calls are given as the source filed them.

Common to all, as to test: NCI-60 one-dose screen, 48 h (100 = growth as untreated, 0 = no growth, -100 = all killed)
Holding throughout (settings): 10 µM unless noted

Assay [1] relates to NCI-H23 lung.
The subject of assay [2] is NCI-H226 lung.
Assay [3] has as its system NCI-H322M lung.
In assay [4] the test system is HOP-62 NSCLC.
In assay [5] the test system is NCI-H460 lung.
The test system of assay [6] is HOP-92 NSCLC.
Assay [7] has as its system NCI-H522 lung.
Assay [8] concerns A549/ATCC NSCLC.
Assay [9] has as its system 786-0 renal.
Assay [10] has as its system COLO 205 colon.

Turning to `Cc1ccc(N=Nc2c(N)nn3c(-c4cc5ccccc5oc4=O)ccnc23)cc1`, the growth in assay [1] is 28%; in [2] it was 33.4%; in assay [3] it was 51.6%; in [4] it was 48.5%; in assay [5], 50%; in [6], 49.9%. Moreover, the growth was 64.9% in assay [7], 45.1% in assay [8], 53.4% in [9] and 6.35% (active) in [10].

For `CC(=O)Nc1ccc(S(=O)(=O)Nc2ccc(-c3ccc4c(c3)NC(=O)/C4=C\c3ccc[nH]3)cc2)cc1`, the growth was 42.1% in assay [1]; 85% in [2]; 64.8% in assay [3]; 87% in [4]; 38.6% in assay [5]; 91.5% in assay [6]. Further, the growth is 75.2% in assay [7], 79.6% in assay [8], 104% in assay [9] and 96.6% in [10].

As for `O=C(N=Nc1c(O)[nH]c2ccc(Br)cc12)c1ccc2nc(-c3ccc(Cl)cc3)[nH]c2c1`, the growth in [1] was -69.4% (active); in [2] it was 16.6%; in assay [3], 6.48% (active); in assay [4], -55.9% (active); in [5], -19.4% (active); in [6], -9.49% (active). The growth in [7] was -47.2% (active); in [8], 14.9%; in [9], -73.7% (active); in [10], -36.1% (active).

Turning to `CN1C(=O)/C(=C/c2ccco2)S/C1=N/c1nccs1`, the growth in assay [1] was 97.3%; in [2], 113%; in [3], 94.3%; in [4] it was 108%; in [5], 103%; in [6] it was 114%. Also, the growth is 100% in assay [7], 107% in assay [8], 97.6% in assay [9] and 121% in assay [10].

Take `O=C(N/N=C/c1c[nH]c2ccccc12)Nc1ccc(F)c(Cl)c1`: the growth was 28.8% in assay [1]; 65.6% in [2]; 85.8% in assay [3]; 53.8% in assay [4]; 23% in [5]; 39.9% in [6]. Further, the growth is -29.1% (active) in assay [7], 39.4% in assay [8], 33.9% in assay [9] and 33.7% in assay [10].

In the case of `O=C(/C=C1\C(=O)N(Cc2ccccc2)c2ccccc21)c1cc2ccccc2oc1=O`, the growth in assay [1] is 89.4%; in [2], 74.2%; in assay [3] it was 93.9%; in assay [4], 102%; in assay [5] it was 103%; in assay [6], 87.9%. Besides, the growth is 35.4% in assay [7], 104% in [8], 100% in assay [9] and 28.6% in [10].

For `NNc1ncnc2sc3c(c12)CCN(Cc1ccccc1)C3`, the growth in assay [1] was 73.2%; in [2], 38.9%; in assay [3], 40.9%; in [4], 58%; in [5], 37.3%; in assay [6], 77.7%. In addition, the growth was 2.62% (active) in assay [7], 75.1% in assay [8], 59.1% in assay [9] and 16.6% in assay [10].

As for `C=CCSc1nnc(-c2ccc(-c3nc4ccc(Cl)cc4[nH]3)cc2)o1`, the growth in assay [1] is 76.2%; in assay [2], 103%; in assay [3], 86.7%; in assay [4], 39.9%; in assay [5], 38.1%; in [6] it was 81.8%. Further, the growth is 29.8% in [7], 60.3% in assay [8], 76.4% in assay [9] and 55.7% in assay [10].

Consider `O=C(NN1C(=O)/C(=C/C=C/c2ccc([N+](=O)[O-])o2)SC1=S)c1ccncc1`, for which the growth in assay [1] is -88.8% (active); in assay [2] it was -52.7% (active); in assay [3] it was -16.3% (active); in assay [4], -97.5% (active); in assay [5], -53.6% (active); in assay [6], -85.1% (active). For the same molecule, the growth in assay [7] was -83.8% (active); in assay [8] it was -34.7% (active); in [9], -79.9% (active); in assay [10], -96.9% (active).

For `Cc1ccccc1Nc1nnc(-c2c[nH]c3ccccc23)o1`, the growth in assay [1] is 28.1%; in assay [2], 43.9%; in assay [3], 38.2%; in assay [4], 24.8%; in [5], 20.1%; in [6], 29.1%. Also, the growth in assay [7] was -23.2% (active); in [8], 40.3%; in assay [9], 40%; in assay [10], -32.7% (active).

On to `NS(=O)(=O)c1ccc(Nc2nc(SCC(=O)c3ccc(F)cc3)nc3ccccc23)cc1`, for which the growth in [1] was 41.8%; in assay [2], 50.1%; in assay [3], 58.7%; in [4], 54.4%; in assay [5], 36%; in assay [6] it was 56.3%. In addition, the growth in assay [7] was 42.1%; in [8] it was 53.8%; in [9], 68.9%; in assay [10], 77%.

As for `O=C(Nc1ccc(-c2ccc3c(c2)NC(=O)/C3=C\c2ccc[nH]2)cc1)Nc1ccc(Cl)c(C(F)(F)F)c1`, the growth is 15.4% in [1]; 65.8% in [2]; 50.6% in [3]; 44.1% in assay [4]; 4.07% (active) in assay [5]; 46.9% in [6]. Also, the growth in [7] was -15.1% (active); in [8], 18%; in assay [9] it was 48.8%; in assay [10], 15.4%.

For the molecule `Nc1cc2ccccc2c(=O)n1NC(=O)c1ccc(Br)cc1`, the growth in [1] was 81.8%; in assay [2] it was 69%; in assay [3], 74.4%; in assay [4] it was 101%; in [5] it was 98.6%; in [6], 103%. The growth in assay [7] is 96.7%; in [8], 100%; in assay [9], 107%; in assay [10] it was 114%.
